# Results taken from PubChem BioAssay (NCI).
# This is part of a sample that, as a whole, favours compounds with a hit. Of some 83,000 tested, about 20% had one in any assay.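 Assay: single dose, 48 h. Readout: percent growth (0 = no net growth; negative = cell death). Active: <10.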 Values without a mark were called inactive. Active and inactive are the calls of the source.
# What was measured:
# Test in all cases: NCI-60 one-dose screen, 48 h (100 = growth as untreated, 0 = no growth, -100 = all killed)
# Details in all cases: 10 µM unless noted
# DU-145 prostate = system: DU-145 prostate
# K-562 leukemia = system: K-562 leukemia
# MALME-3M melanoma = system: MALME-3M melanoma
# MDA-MB-231 breast = system: MDA-MB-231 breast
# RXF 393 renal = system: RXF 393 renal
# SF-268 CNS = system: SF-268 CNS
# SF-295 CNS = system: SF-295 CNS
# SF-539 CNS = system: SF-539 CNS
# UACC-257 melanoma = system: UACC-257 melanoma
# M14 melanoma = system: M14 melanoma
SMILES,growth (DU-145 prostate),growth (K-562 leukemia),growth (MALME-3M melanoma),growth (MDA-MB-231 breast),growth (RXF 393 renal),growth (SF-268 CNS),growth (SF-295 CNS),growth (SF-539 CNS),growth (UACC-257 melanoma),growth (M14 melanoma)
CC(=O)c1cnc2ccc(-c3cc(Cl)c(O)c(Cl)c3)nc2c1NC1CCC(CN(C)C)CC1 (centres undefined),-5.67% [2.5 µM] (active),6.35% [2.5 µM] (active),-75.7% [2.5 µM] (active),-7.07% [2.5 µM] (active),-75.1% [2.5 µM] (active),-24.1% [2.5 µM] (active),-19.2% [2.5 µM] (active),-89% [2.5 µM] (active),-26.4% [2.5 µM] (active),-58.4% [2.5 µM] (active)
COc1cc(-c2nc(C(=O)Nc3ccc(C)cc3)nn2-c2ccc(F)c(F)c2)cc(OC)c1OC,100%,101%,89%,96.1%,116%,89.2%,94%,107%,,94.6%
Cc1cc(C)n(CC(=O)Nc2ccc(-c3nc4ccccc4s3)cc2)n1,103%,100%,108%,108%,129%,100%,103%,98.6%,107%,111%
CN1CCN(c2ccc(C(=O)Nc3n[nH]c4ccc(Cc5cc(F)cc(F)c5)cc34)c(NC3CCOCC3)c2)CC1,19.7%,-47.8% (active),-83.4% (active),-68.7% (active),-90.5% (active),-60.5% (active),-70.4% (active),-92.4% (active),-85.4% (active),-79.7% (active)
COC1CCC(N2C(=O)CNc3ncc(-c4ccc(C(C)(C)O)nc4)nc32)CC1 (centres undefined),4.44% (active),4.22% (active),-17.6% (active),14.2%,-28.5% (active),18.5%,-15.4% (active),-21.9% (active),-15.8% (active),2.03% (active)
CCN1CCN(Cc2ccc(Cc3ncc(F)c(-c4cc(F)c5nc(C)n(C(C)C)c5c4)n3)nc2)CC1,60.4%,-29.2% (active),65.9%,53.4%,-28.2% (active),54.4%,64.9%,59.8%,52.8%,45.2%
C=CC(=O)N1CCC[C@H](n2c(=O)n(-c3ccc(Oc4ccccc4)cc3)c3c(N)ncnc32)C1,62.4%,66.7%,98.2%,99.6%,84.8%,71.6%,98.4%,104%,62.9%,84.1%
O=C(c1c(F)ccc(NS(=O)(=O)N2CC[C@@H](F)C2)c1F)c1c[nH]c2ncc(-c3cnc(C4CC4)nc3)cc12,49.9%,15.8%,0.406% (active),35.5%,10%,49.4%,42.8%,53.5%,-21.3% (active),-0.512% (active)
Cc1ccc(Nc2nccc(N(C)c3ccc4c(C)n(C)nc4c3)n2)cc1S(N)(=O)=O,39.4%,7.01% (active),2.35% (active),-2.02% (active),-37.5% (active),45.4%,31.1%,-45.2% (active),-6.96% (active),-3.62% (active)
Cc1cnc(Nc2ccc(OCCN3CCCC3)cc2)nc1Nc1cccc(S(=O)(=O)NC(C)(C)C)c1,17.6%,1.89% (active),-34.1% (active),6.69% (active),-86.7% (active),-10.9% (active),15.5%,-83.2% (active),-78.9% (active),-48% (active)
